Experimental data published in PubChem BioAssay (EPA / NIEHS).
Several values for one entry are separate records, joined by “and”; a condition that tells them apart may be missing. Equal values may be shown once. The source holds several records for some structures; these can differ, active in one and inactive in another. Activity calls are given as the source filed them. Rule for the calls: active = hit-call score of the fitted dose curve at least 0.9, where 1 is the maximum; inactive = score below 0.9.

Key:
[1] = read-out: Interleukin-1 alpha (IL1a), IL1A (gene 3552); experiment: BSK_KF3CT_IL1a: BioMAP Diversity Plus: KF3CT Assay for Interleukin-1 alpha (IL1a) Biomarker Activity (AID 2283070); conditions: primary human keratinocytes with fibroblasts; actives raise or lower the signal
Procedure, shortened: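 Human keratinocyte plus foreskin fibroblast primary co-culture, sampled 24 h after chemical dosing. IL-1a measured by ELISA; responses fitted bidirectionally against DMSO baseline (negative control), so gain or loss of signal both count.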

[2] = read-out: TIMP metallopeptidase inhibitor 2 (TIMP2), TIMP2 (gene 7077); experiment: BSK_KF3CT_TIMP2: BioMAP Diversity Plus: KF3CT Assay for TIMP metallopeptidase inhibitor 2 (TIMP2) Biomarker Activity (AID 2283071); conditions: primary human keratinocytes with fibroblasts; actives raise or lower the signal
Procedure, shortened: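 Keratinocyte–fibroblast co-culture, 24 h exposure; TIMP-2 ELISA, DMSO-normalised bidirectional fit. Parallel SRB (0.1%, TCA-fixed, 560 nm) total-protein staining gauges cytotoxicity.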

[3] = read-out: C-C motif chemokine 2 (Homo sapiens) (UniProt P13500); experiment: BSK_KF3CT_MCP1: BioMAP Diversity Plus: KF3CT Assay for Monocyte Chemoattractant Protein 1 (MCP1/CCL2) Biomarker Activity (AID 2283073); conditions: primary human keratinocytes with fibroblasts; actives raise or lower the signal
Procedure, shortened: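 Human keratinocyte plus foreskin fibroblast primary co-culture exposed to chemical for 24 h. MCP-1 levels measured by ELISA. Bidirectional curve fitting relative to DMSO negative control as baseline.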

[4] = read-out: Matrix Metallopeptidase 9 (MMP9), MMP9 (gene 4318); experiment: BSK_KF3CT_MMP9: BioMAP Diversity Plus: KF3CT Assay for Matrix Metallopeptidase 9 (MMP9) Biomarker Activity (AID 2283074); conditions: primary human keratinocytes with fibroblasts; actives raise or lower the signal;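 for AC50: MMP9 protein level quantified by ELISA in the co-culture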
Procedure, shortened: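 Keratinocyte plus foreskin fibroblast human primary skin co-culture was dosed with chemical and MMP-9 was quantified by ELISA 24 h later. Bidirectional curve fitting used DMSO as negative control and activity baseline.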

[5] = read-out: urokinase plasminogen activator (uPA), PLAU (gene 5328); experiment: BSK_KF3CT_uPA: BioMAP Diversity Plus: KF3CT Assay for urokinase plasminogen activator (uPA) Biomarker Activity (AID 2283075); conditions: primary human keratinocytes with fibroblasts; actives raise or lower the signal
Procedure, shortened: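 Human keratinocyte plus foreskin fibroblast primary co-culture exposed to chemical for 24 h. uPA levels were quantified by ELISA, and activity was fitted bidirectionally against a DMSO negative-control baseline.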

CD40, CD40 (gene 958) [6] = experiment: BSK_LPS_CD40: BioMAP Diversity Plus: LPS Assay for CD40 Biomarker Activity (AID 2283076); conditions: primary human HUVEC with PBMC; actives raise or lower the signal
Procedure, shortened: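 Primary human umbilical vein endothelial cells co-cultured with peripheral blood mononuclear cells, LPS-stimulated, were dosed with chemical and read 24 h later. CD40 levels were measured by ELISA and fitted bidirectionally against DMSO as negative control and baseline.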

[7] = read-out: E-selectin (Homo sapiens) (UniProt P16581); experiment: BSK_LPS_Eselectin: BioMAP Diversity Plus: LPS Assay for Eselectin Biomarker Activity (AID 2283077); conditions: primary human HUVEC with PBMC; actives raise or lower the signal
Procedure, shortened: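 Human umbilical vein endothelial cells co-cultured with peripheral blood mononuclear cells under LPS stimulation; E-selectin measured by ELISA 24 h after chemical dosing. Activity fitted bidirectionally against DMSO as negative control and baseline.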

[8] = read-out: Interleukin-8 (IL8), CXCL8 (gene 3576); experiment: BSK_LPS_IL8: BioMAP Diversity Plus: LPS Assay for Interleukin-8 (IL8) Biomarker Activity (AID 2283078); conditions: primary human HUVEC with PBMC; actives raise or lower the signal
Procedure, shortened: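 Human umbilical vein endothelial cells co-cultured with PBMC were stimulated with LPS; IL-8 levels were measured by ELISA 24 h after chemical dosing. Activity was fitted bidirectionally against DMSO as negative control and baseline.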

[9] = BSK_LPS_SRB: Viability Assessment in the BioMAP Diversity Plus: LPS Assay (AID 2283079); conditions: primary human HUVEC with PBMC;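 note: total protein by sulforhodamine B absorbance as a cytotoxicity measure; measured one day after compound addition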
Procedure, shortened: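 Human umbilical vein endothelial cells co-cultured with PBMC (LPS system) were dosed for 24 h. Total protein was stained with 0.1% sulforhodamine B after 10% TCA fixation, read at 560 nm, and fitted bidirectionally against DMSO baseline.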

[10] = read-out: Interleukin-1 alpha (IL1a), IL1A (gene 3552); experiment: BSK_LPS_IL1a: BioMAP Diversity Plus: LPS Assay for Interleukin-1 alpha (IL1a) Biomarker Activity (AID 2283080); conditions: primary human HUVEC with PBMC; actives raise or lower the signal
Procedure, shortened: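 Human umbilical vein endothelial cells co-cultured with peripheral blood mononuclear cells were LPS-stimulated and exposed to test chemicals for 24 h. IL-1 alpha was quantified by ELISA, with bidirectional curve fitting against DMSO as the negative control and baseline.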

[11] = read-out: Monocyte Chemoattractant Protein-1 (MCP1), CCL2 (gene 6347); experiment: BSK_LPS_MCP1: BioMAP Diversity Plus: LPS Assay for Monocyte Chemoattractant Protein-1 (MCP1) Biomarker Activity (AID 2283081); conditions: primary human HUVEC with PBMC; actives raise or lower the signal;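 for AC50: secreted MCP-1 protein quantified by ELISA in culture supernatant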
Procedure, shortened: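 HUVEC plus PBMC co-culture (human primary cells, LPS system) exposed to test chemical for 24 h; MCP-1 measured by ELISA. Bidirectional curve fitting against DMSO baseline; parallel SRB total-protein staining flags overt cytotoxicity.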

[12] = BSK_LPS_PGE2: BioMAP Diversity Plus: LPS Assay for Prostaglandin E2 (PGE2) Biomarker Activity (AID 2283082); conditions: primary human HUVEC with PBMC; actives raise or lower the signal;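 for AC50: secreted prostaglandin E2 measured by ELISA in LPS-stimulated co-culture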
Procedure, shortened: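 Endpoint derived from bidirectional curve fitting versus DMSO of ELISA-measured PGE2 in LPS-stimulated human primary vascular co-culture (HUVEC with PBMC) harvested at 24 h.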

[13] = read-out: Macrophage colony-stimulating factor (MCSF), CSF1 (gene 1435); experiment: BSK_LPS_MCSF: BioMAP Diversity Plus: LPS Assay for Macrophage colony-stimulating factor (MCSF) Biomarker Activity (AID 2283083); conditions: primary human HUVEC with PBMC; actives raise or lower the signal
Procedure, shortened: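 Human umbilical vein endothelial cells co-cultured with peripheral blood mononuclear cells were exposed to compound for 24 h. M-CSF levels were measured by ELISA, and bidirectional curve fitting used DMSO as the negative control and baseline.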

[14] = read-out: Tissue Factor, F3 (gene 2152); experiment: BSK_LPS_TissueFactor: BioMAP Diversity Plus: LPS Assay for Tissue Factor Biomarker Activity (AID 2283084); conditions: primary human HUVEC with PBMC; actives raise or lower the signal
Procedure, shortened: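 Human umbilical vein endothelial cells co-cultured with peripheral blood mononuclear cells were dosed and stimulated with LPS. Cell-surface CD142 was quantified by ELISA at 24 h. Activity was fitted bidirectionally against DMSO baseline.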

[15] = read-out: Tumor necrosis factor (Homo sapiens) (UniProt P01375); experiment: BSK_LPS_TNFa: BioMAP Diversity Plus: LPS Assay for Tumour Necrosis Factor alpha (TNFa) Biomarker Activity (AID 2283085); conditions: primary human HUVEC with PBMC; actives raise or lower the signal;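 for AC50: TNFa protein level quantified by ELISA in the co-culture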
Procedure, shortened: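 Primary human vascular co-culture of HUVEC and PBMC; TNFa ELISA 24 h after treatment, analysed as increase or decrease relative to DMSO control.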

[16] = read-out: Vascular cell adhesion molecule 1 (VCAM1), VCAM1 (gene 7412); experiment: BSK_LPS_VCAM1: BioMAP Diversity Plus: LPS Assay for Vascular cell adhesion molecule 1 (VCAM1) Biomarker Activity (AID 2283086); conditions: primary human HUVEC with PBMC; actives raise or lower the signal
Procedure, shortened: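 Primary human vascular co-culture (umbilical vein endothelium plus PBMC) stimulated with LPS received chemical; 24 h later VCAM-1 was read by ELISA. Overt cytotoxicity was assessed by sulforhodamine B staining of parallel cultures at the same time point.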

CD38, CD38 (gene 952) = experiment: BSK_SAg_CD38: BioMAP Diversity Plus: SAg Assay for CD38 Biomarker Activity (AID 2283087); conditions: primary human HUVEC with PBMC; actives raise or lower the signal
Procedure, shortened: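 Fluorescence ELISA of cell-surface CD38 served as the read-out, with either increase or decrease fitted against DMSO controls. Cells were a human umbilical vein endothelium plus PBMC co-culture under SEB/TSST-1 stimulation, measured 24 h after dosing.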

CD40, CD40 (gene 958) [17] = experiment: BSK_SAg_CD40: BioMAP Diversity Plus: SAg Assay for CD40 Biomarker Activity (AID 2283088); conditions: primary human HUVEC with PBMC; actives raise or lower the signal
Procedure, shortened: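 Human umbilical vein endothelial cells co-cultured with PBMC; CD40 levels measured by ELISA with fluorescence read-out 24 h after chemical dosing. Gain or loss of signal fitted bidirectionally against DMSO baseline.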

CD69, CD69 (gene 969) = experiment: BSK_SAg_CD69: BioMAP Diversity Plus: SAg Assay for CD69 Biomarker Activity (AID 2283089); conditions: primary human HUVEC with PBMC; actives raise or lower the signal;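 for AC50: cell surface CD69 protein quantified by ELISA with fluorescence detection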
Procedure, shortened: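 ELISA, fluorescence read-out: CD69 on human umbilical vein endothelial cell + PBMC co-culture, 24 h post-dosing. Gain or loss of signal fitted bidirectionally against DMSO baseline.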

[18] = read-out: Transforming growth factor beta 1 (TGFb1), TGFB1 (gene 7040); experiment: BSK_KF3CT_TGFb1: BioMAP Diversity Plus: KF3CT Assay for Transforming growth factor beta 1 (TGFb1) Biomarker Activity (AID 2283072); conditions: primary human keratinocytes with fibroblasts; actives raise or lower the signal
Procedure, shortened: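 Signal changes in either direction, relative to DMSO, define activity here. TGF-b1 is read by ELISA from a human keratinocyte-fibroblast co-culture 24 h post-dose.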

Measured: AC50

Chain of Tumor necrosis factor (Homo sapiens) (P01375 whole entry, looked up): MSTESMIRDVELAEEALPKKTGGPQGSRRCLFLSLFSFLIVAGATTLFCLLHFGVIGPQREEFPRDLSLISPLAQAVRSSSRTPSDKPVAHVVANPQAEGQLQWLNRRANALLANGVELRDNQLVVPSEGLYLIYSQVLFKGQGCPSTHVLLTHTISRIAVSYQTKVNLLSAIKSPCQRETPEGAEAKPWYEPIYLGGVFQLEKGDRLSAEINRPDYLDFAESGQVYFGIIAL
Chain of E-selectin (Homo sapiens) (P16581 whole entry, looked up): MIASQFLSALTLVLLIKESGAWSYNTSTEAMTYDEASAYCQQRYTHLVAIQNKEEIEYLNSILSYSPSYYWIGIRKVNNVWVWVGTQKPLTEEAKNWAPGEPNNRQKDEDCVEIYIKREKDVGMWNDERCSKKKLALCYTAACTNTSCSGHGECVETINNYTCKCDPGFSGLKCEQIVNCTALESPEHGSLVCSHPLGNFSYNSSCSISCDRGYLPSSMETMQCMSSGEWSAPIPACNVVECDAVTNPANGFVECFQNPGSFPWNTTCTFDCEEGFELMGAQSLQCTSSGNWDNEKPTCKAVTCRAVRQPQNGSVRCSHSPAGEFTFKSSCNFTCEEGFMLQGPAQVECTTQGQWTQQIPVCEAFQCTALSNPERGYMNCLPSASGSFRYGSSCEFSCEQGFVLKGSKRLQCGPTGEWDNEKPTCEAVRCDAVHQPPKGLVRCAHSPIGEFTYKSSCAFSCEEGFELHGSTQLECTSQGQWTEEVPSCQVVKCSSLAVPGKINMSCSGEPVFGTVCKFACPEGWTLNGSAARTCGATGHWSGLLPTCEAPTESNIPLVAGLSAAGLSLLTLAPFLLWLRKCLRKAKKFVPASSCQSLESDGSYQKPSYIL

CCCCNC(=O)OCC#CI
active: [1] 30.1 µM and 20 µM | [2] 32.5 µM and 20.4 µM | [3] 32.8 µM and 20 µM | [4] 29.4 µM and 13.7 µM | [5] 29.6 µM and 15.1 µM | CD40, CD40 (gene 958) [6] 13.6 µM and 9.3 µM | [7] 31.3 µM and 29.8 µM | [8] 19 µM and 16.3 µM | [9] 26.7 µM | [10] 23.2 µM and 13 µM | [11] 30.9 µM and 16.6 µM | [12] 36 µM | [13] 20 µM and 17.1 µM | [14] 15.6 µM and 13.7 µM | [15] 13.2 µM and 12.3 µM | [16] 24.9 µM and 27.1 µM | CD38, CD38 (gene 952) 21.4 µM and 17.4 µM | CD40, CD40 (gene 958) [17] 18.7 µM and 22.5 µM | CD69, CD69 (gene 969) 21.9 µM and 15.5 µM
inactive: [12]

Cc1ccc(-c2c(Cl)nc(C#N)n2S(=O)(=O)N(C)C)cc1
inactive: [1] | [2] | [18] | [3] | [5] | [10] | [14] | [15]
active: [4] 6.7 µM | CD40, CD40 (gene 958) [6] 14.9 µM | [7] 39.2 µM | [8] 27.6 µM | [9] 26 µM | [11] 29.6 µM | [12] 30 µM | [13] 31.5 µM | [16] 34 µM | CD38, CD38 (gene 952) 22.5 µM | CD40, CD40 (gene 958) [17] 20 µM | CD69, CD69 (gene 969) 13.9 µM

CO/C=C(/C(=O)OC)c1ccccc1Oc1cc(Oc2ccccc2C#N)ncn1
inactive: [1] | [2] | [3] | [4] | [5] | CD40, CD40 (gene 958) [6] | [7] | [10] | [12] | [14] | [15] | [16]
active: [4] 2.7 µM | CD40, CD40 (gene 958) [6] 19.9 µM and 10 µM and 12.9 µM | [7] 10.9 µM and 5.78 µM and 5.72 µM | [11] 27.1 µM [middle of 4 runs] | [12] 9.64 µM | [13] 24.5 µM [middle of 4 runs] | [14] 35.3 µM | [15] 15.5 µM | [16] 11 µM and 8.26 µM and 19.7 µM | CD38, CD38 (gene 952) 20 µM [middle of 4 runs] | CD40, CD40 (gene 958) [17] 20.6 µM [middle of 4 runs] | CD69, CD69 (gene 969) 12.3 µM [middle of 4 runs]

COc1nc(C)nc(NC(=O)NS(=O)(=O)c2ccccc2CCC(F)(F)F)n1
active: [4] 23.7 µM
inactive: [1] | [2] | [3] | [4] | [5] | CD40, CD40 (gene 958) [6] | [7] | [8] | [9] | [10] | [11] | [12] | [13] | [14] | [15] | [16] | CD38, CD38 (gene 952) | CD40, CD40 (gene 958) [17] | CD69, CD69 (gene 969)
